Experimental data as given in PubChem BioAssay (Tox21).
Records with an inconclusive call do not appear. Entries that show only a call come without a potency. The source made the active and inactive calls. Calls follow the shape of the dose curve; as a rule, active = well fitted cell-killing curve with a large enough effect in the repeat runs; inconclusive = weak or mixed curves, or effect the other way; inactive = flat fitted curve, though single readings scatter.

What was measured:
[1] = cAMP Responsive Elements (CRE) small molecule antagonists, cell-based qHTS assay: qHTS cell viability counter screen (AID 2060913); also: nearly all actives have a fitted effect of over 40% in size
Outline: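 CRE-bla HEK293T cells (2,000/well, 18 h) given compound plus NKH477 0.25 uM final for 3 h at 37C; viability counter-screen by CellTiter-Glo luminescence in same wells after 30 min.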

[2] = cAMP Responsive Elements (CRE) small molecule agonists, cell-based qHTS assay: qHTS cell viability counter screen (AID 2060914);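 also: viability read after 3 h of compound exposure; nearly all actives have a fitted effect of over 50% in size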
Outline: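 HEK 293T CRE-bla; DMEM + 10% dialyzed FBS, 25 mM HEPES; 18 h pre-incubation; compound 3 h, 37 °C/5% CO2; CellTiter-Glo added after reporter read; luminescence after 30 min RT.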
Potency is read from the fitted curve at half-maximal effect.

Cc1c(C(N)=O)cc([N+](=O)[O-])cc1[N+](=O)[O-]
Potency [1]: inactive
Potency [2]: inactive

COc1ccc(Cl)cc1C(=O)NCCc1ccc(S(=O)(=O)NC(=O)NC2CCCCC2)cc1
Potency [1]: inactive
Potency [2]: inactive

CNC(=O)c1cc(Oc2ccc(NC(=O)Nc3ccc(Cl)c(C(F)(F)F)c3)cc2)ccn1
Potency [1]: inactive
Potency [2]: inactive

C=CCn1c(=O)n(CC=C)c(=O)n(CC=C)c1=O
Potency [1]: inactive
Potency [2]: inactive

Cc1nc(C)c(C)nc1C
Potency [1]: inactive
Potency [2]: inactive

CC(=O)Oc1ccc([N+](=O)[O-])cc1CCl
Potency [1]: inactive
Potency [2]: inactive

CC1CCC(CO)CC1 (configuration not stated)
Potency [1]: inactive
Potency [2]: inactive

CC(C)(C)NCCO
Potency [1]: inactive
Potency [2]: inactive

COC(=O)CCSCCC(=O)OC
Potency [1]: inactive
Potency [2]: inactive

O=C(c1ccccc1)C(O)c1ccccc1 (configuration not stated)
Potency [1]: inactive
Potency [2]: inactive

O=c1c(-c2ccc(O)cc2)coc2cc(O)cc(O)c12
Potency [1]: inactive
Potency [2]: inactive

CC(C)(C)NCCNC(C)(C)C
Potency [1]: inactive
Potency [2]: inactive

CCC(C=O)CC
Potency [1]: inactive
Potency [2]: inactive

Cc1cccc(Nc2cc(Cl)nc(SCC(=O)O)n2)c1C
Potency [1]: inactive
Potency [2]: inactive

CC(O)C(=O)O (configuration not stated)
Potency [1]: inactive
Potency [2]: inactive

CCCCOC(=O)C(=O)OCCCC
Potency [1]: inactive
Potency [2]: inactive

C=CC(=O)OCC(CO)(COCC(COC(=O)C=C)(COC(=O)C=C)COC(=O)C=C)COC(=O)C=C
Potency [1]: 30.3 µM (active)
Potency [2]: 42.7 µM (active)

CCOc1cccc(N)c1
Potency [1]: inactive
Potency [2]: inactive

CCCO[Si](OCCC)(OCCC)OCCC
Potency [1]: inactive
Potency [2]: inactive

CC(C)(O)CCc1ccccc1
Potency [1]: inactive
Potency [2]: inactive

CCCc1nc2c(C)cc(-c3nc4ccccc4n3C)cc2n1Cc1ccc(-c2ccccc2C(=O)O)cc1
Potency [1]: inactive
Potency [2]: inactive
